# From the supplement of paper PMC3334620
# The full ranking holds about 33,000 sequences; the median of “E-score (-0.5 to 0.5)” is about -0.012, and the highest 2% start at about 0.27. The sample holds the highest values, similar sequences and a random draw of the others, so the mix is not that of the screen.
# Biological target: T1, Vhr1 (UniProt P40522)
# T1 sequence: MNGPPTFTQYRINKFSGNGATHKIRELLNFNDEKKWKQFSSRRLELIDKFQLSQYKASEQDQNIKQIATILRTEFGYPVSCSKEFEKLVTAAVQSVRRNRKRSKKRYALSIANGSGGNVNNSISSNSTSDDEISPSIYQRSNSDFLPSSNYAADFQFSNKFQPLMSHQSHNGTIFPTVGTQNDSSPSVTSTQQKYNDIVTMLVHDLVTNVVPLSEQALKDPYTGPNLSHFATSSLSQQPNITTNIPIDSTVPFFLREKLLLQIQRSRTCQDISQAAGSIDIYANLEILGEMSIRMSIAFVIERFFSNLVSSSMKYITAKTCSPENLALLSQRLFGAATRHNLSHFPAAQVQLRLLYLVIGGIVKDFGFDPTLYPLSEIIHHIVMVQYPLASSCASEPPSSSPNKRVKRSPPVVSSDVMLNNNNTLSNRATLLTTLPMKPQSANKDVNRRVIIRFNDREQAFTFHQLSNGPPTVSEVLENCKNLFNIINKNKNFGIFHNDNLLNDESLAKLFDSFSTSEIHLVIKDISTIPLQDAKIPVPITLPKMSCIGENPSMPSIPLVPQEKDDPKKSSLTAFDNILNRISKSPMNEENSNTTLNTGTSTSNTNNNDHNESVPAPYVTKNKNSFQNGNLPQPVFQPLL
# Assay: PBM E-score (8-mer binding enrichment) (E-score (-0.5 to 0.5)); higher = stronger / more preferred TF binding
# Settings: protein concentration: 200 nM; construct: GST-full length
# Experimental: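 Universal 'all 10-mer' protein binding microarrays (Agilent AMADID 015681) probed with GST-tagged S. cerevisiae TFs (full-length or DBD) made by in vitro transcription/translation (PURExpress), about 100-200 nM. Bound TF was detected with fluorescent anti-GST. Each ungapped 8-mer (which stands for itself and its reverse complement) is scored by the PBM enrichment score (E-score), a modified Wilcoxon-Mann-Whitney statistic from -0.5 to +0.5, computed with the Universal PBM Analysis Suite. Scale: above 0.35 generally sequence-specific binding.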
row,Sequence,PBM E-score
1,ACCCCAAT,-0.0588
2,ATGGTTCG,0.224
3,AGCTTCTA,-0.278
4,GAGTCGCA,0.391
5,CCGTGTTA,0.152
6,GCGCGAAC,0.0578
7,CCTCTCGA,-0.142
8,ACACTTTA,-0.0402
9,GGGACTGA,-0.174
10,CCCCCACC,-0.341
11,ATACTCAG,0.274
12,ATGCCTGA,0.0818
13,AGCCTGAC,-0.0744
14,ATAGTCAC,0.41
15,CGGGTCAG,0.204
16,ACATAGCT,-0.216
17,CAATCAAG,0.00756
18,CTTAGTCC,0.0119
19,TGCAATAA,-0.0029
20,AATGGCTC,0.137
21,AAAGTCAG,0.119
22,GTGGAGAA,-0.13
23,AGGACTCC,0.129
24,CGTGACAA,-0.0207
25,ACTCAATG,0.159

row,Sequence,PBM E-score
1,AGCACAGG,0.00375
2,CTGAGTTC,0.0461
3,ACTTAGAC,-0.127
4,GGCGGGCA,0.198
5,ACCCTATG,0.136
6,ACACGACA,0.0664
7,GTAGCTCA,0.0143
8,ACCGACTC,0.34
9,GCAGTCAC,0.353
10,AAGTAGAC,-0.0556
11,CGTATGAC,0.142
12,CTCAACTA,0.106
13,ATAGCGTA,-0.0276
14,GACTCACA,0.44
15,AGTGACAA,0.0325
16,AGCATCTC,0.0587
17,CATGACTA,0.458
18,CGAGTCTC,0.0296
19,AGGATTCC,0.0112
20,TAGGTTGA,0.0773
21,AGGGAGTA,0.113
22,AGGCAAAG,-0.192
23,ACACTTAG,0.00688
24,GCTCACCC,0.265
25,GAGTGTAA,0.0325

row,Sequence,PBM E-score
1,AATCGTGT,0.0868
2,GCAAGTAC,-0.109
3,AATAGCAC,-0.026
4,CCCATGAA,0.0105
5,TAGAGTCA,0.355
6,CCGAATCA,0.288
7,AAAGGTCA,-0.173
8,CAGAAATG,-0.168
9,CCACTCGG,-0.147
10,GCCCCTCC,0.331
11,AGTATATA,0.33
12,AGTTTTTC,-0.152
13,CGAATAAG,0.0236
14,CAACCCGG,-0.116
15,ACCCACCA,0.296
16,GGAAGAAC,0.0668
17,GACTTGAA,-0.152
18,CGGCACGC,-0.0534
19,AGAGTCAC,0.43
20,ATGTGTCC,0.157
21,ACTCGCGC,0.273
22,CAGCGAGC,0.135
23,ATGTCTAG,0.12
24,CATGACGA,0.22
25,ATAGCGCC,0.0931

row,Sequence,PBM E-score
1,CCGCCTTC,0.0298
2,AGTGACTG,0.288
3,TGATTCAA,0.326
4,CCTATCAA,-0.182
5,ACTGGGGA,-0.0871
6,CAGTCACA,0.348
7,ATAGTCTG,-0.0734
8,TAACACGA,0.212
9,GTGGGGTA,0.22
10,AGGGGGCA,-0.151
11,AATCATCG,0.334
12,ATTCAGTG,0.0826
13,CTGATTGA,0.177
14,ACCAGTCC,-0.0311
15,TACGGCGA,0.0569
16,ATGACCCC,0.211
17,GTCGTCTA,-0.0586
18,ACAGGGTC,0.133
19,AGGCGTGA,0.019
20,GGCACATA,0.13
21,AAGACTAA,0.116
22,CTCTGGAC,0.0126
23,AGCGCGCG,0.0844
24,CAGACGGC,-0.0191
25,GATATATA,0.284

row,Sequence,PBM E-score
1,CCTCGGAG,0.00615
2,ACGAGTAG,0.0242
3,ATACATAT,0.367
4,GCCACACC,0.134
5,CGTGTCAG,0.037
6,ATATAGAA,0.11
7,CGAAAGCA,-0.046
8,ATAGTGTC,0.13
9,CTCTTCAG,-0.0887
10,GAATCATC,0.437
11,CCACACCC,0.197
12,GACACACA,0.298
13,CCCAGGCA,0.0398
14,GTACAAAA,-0.0126
15,AAAAAAGC,-0.19
16,AGAGTCGC,0.338
17,AGTATATG,0.239
18,CACATGAA,0.0563
19,CAAAGAGA,-0.299
20,CGTGATTA,0.236
21,GCCATAGC,-0.0742
22,ATATTATA,0.058
23,CTTGCGGC,-0.0654
24,ATTACTCG,0.198
25,AGTGAGTG,0.00138

row,Sequence,PBM E-score
1,CCATATCG,0.245
2,AGCCAGTA,0.133
3,CACGGTGA,0.106
4,GCTGATTA,0.197
5,CGAGTCCG,0.286
6,AGTGATAC,0.237
7,GAGGTATA,0.113
8,AAATCAGC,0.121
9,ATTCGGTG,0.106
10,GATAATCA,0.301
11,AAGTCAAA,0.00983
12,ATTACTGC,0.206
13,GATCCCTA,-0.0993
14,GATAATCC,-0.112
15,TATATTCA,0.0779
16,ACTCCGAC,0.332
17,CGGCGTGA,0.142
18,GAGTCGAC,0.294
19,GAATCACC,0.392
20,CCGAGTCA,0.451
21,CCATAGTC,0.225
22,ATTGAGTG,0.202
23,AACAGACT,0.0598
24,ATAGGAGA,-0.00333
25,GAAGGGTA,0.0935

row,Sequence,PBM E-score
1,AGTGATTG,0.343
2,ATGCCAGG,0.0307
3,ACCATGGG,0.108
4,ACGACGCC,-0.036
5,TAATCATA,0.314
6,ACTATCAA,0.112
7,GCATGCGA,0.159
8,AGGACTAC,0.067
9,AGGGTCAC,-0.0656
10,GCGGTCAC,-0.00992
11,AGAGGCTG,-0.116
12,CCTGACGA,0.0859
13,CTAGTTGA,0.202
14,TGCAGCAA,0.114
15,GACAGCAA,-0.0406
16,TGACTACA,0.359
17,AGACCTTA,0.0612
18,ATTCAGGG,0.108
19,CTACTCCA,-0.0498
20,GATGGGTA,0.285
21,GACTCCTA,0.384
22,AAGCCTCG,0.00094
